Screening data as filed in PubChem.
An excerpt weighted towards active compounds, which were near 11% of everything screened.
PI5P4Ka inh – inhibitors of human PI5P4K alpha. P48426. PI5P4Kalpha enzyme, ADP-Glo luminescence, 60 min; stronger effect = lower value. max response, %. hit rate 1.2% among 330,000. AID 652105; active means max response of -50% or lower; inconclusive means between -30% and -50%; inactive means -30% or higher; further: value at the top dose of about 77 µM; on the % scale 0 is the no-effect control and ±100 the full control effect
Target sequence (P48426 whole entry, looked up): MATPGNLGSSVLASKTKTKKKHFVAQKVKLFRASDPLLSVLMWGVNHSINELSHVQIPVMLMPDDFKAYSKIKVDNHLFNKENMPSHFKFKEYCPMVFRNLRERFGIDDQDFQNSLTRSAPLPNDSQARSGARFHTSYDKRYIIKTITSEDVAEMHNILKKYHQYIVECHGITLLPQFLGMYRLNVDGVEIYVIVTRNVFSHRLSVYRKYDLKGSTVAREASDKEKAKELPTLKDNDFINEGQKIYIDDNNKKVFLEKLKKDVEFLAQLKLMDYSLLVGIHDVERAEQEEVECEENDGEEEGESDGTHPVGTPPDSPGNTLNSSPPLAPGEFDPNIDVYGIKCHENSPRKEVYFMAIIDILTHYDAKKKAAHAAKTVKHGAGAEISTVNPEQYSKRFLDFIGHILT
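Single end-point luminescence (ADP-Glo) quantified ADP from PI5P4Kalpha turnover; ATP 5 microM final, 1 h at RT, 0.1% CHAPS and 0.28 mM EGTA in HEPES pH 7.4.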
JMJD2A Tudor inh – JMJD2A Tudor domain (human) inhibition. hit rate 4.4% among 390,000. AlphaScreen JMJD2A-Tudor / H3K4me3 peptide binding. Potency, µM (highest dose often 114 µM), inactives show at the top dose activity change, negative = inhibition, hits mostly inhibitors. AID 504339; further: potency means the concentration at half of the fitted maximal effect; on the % scale 0 is the no-effect control and ±100 the full control effect; nearly all actives have a fitted effect of over 50% in size
L3MBTL1 block – inhibitors of human L3MBTL1; Q9Y468; AlphaScreen L3MBTL1–H3K9me1 peptide binding; Potency, µM (top dose mostly 57.1 µM), inactives show at the top dose activity, negative = inhibition, usual class: inhibitors; hit rate 0.66% among 230,000; AID 485360; further: potency means the concentration at half of the fitted maximal effect; on the % scale 0 is the no-effect control and ±100 the full control effect; nearly all actives have a fitted effect of over 60% in size
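L3MBTL1 (50 nM) pre-complexed 30 min with biotinylated H3(1-15)K9me1 peptide (75 nM), then compounds added for 30 min at room temperature; AlphaScreen streptavidin donor/nickel chelate acceptor beads (10 ug/mL final) read after 30 min dark incubation.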
HP1b binding inh – HP1-beta chromodomain-methylated histone interaction inhibition; P83916; Potency, µM (series often up to 114 µM), inactives show top-dose activity change, negative = inhibition, usual class: inhibitors; AlphaScreen HP1-beta / biotin-H3K9me3 peptide binding; AID 540317; hit rate 0.56% among 390,000; further: potency means the concentration at half of the fitted maximal effect; nearly all actives have a fitted effect of over 70% in size
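HP1-beta protein (50 nM final) preincubated 30 min at room temperature with biotinylated H3(1-18)K9me3 peptide (50 nM) in PBS pH 7.4, 0.01% Tween-20, then compound added for 30 min. AlphaScreen streptavidin donor/nickel chelate acceptor beads (10 ug/mL final), 30 min dark, luminescence read.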
G9a block – G9a (human) methyltransferase inhibition | hit rate 8.8% among 350,000 | G9a H3K9 monomethylation, AlphaScreen, 2 h | Q96KQ7 | Potency, µM (top dose mostly 102 µM), for inactives: at the highest dose activity, negative = inhibition, hits mostly inhibitors; further: potency means the concentration at half of the fitted maximal effect; on the % scale 0 is the no-effect control and ±100 the full control effect; nearly all actives have a fitted effect of over 75% in size
Target sequence (Q96KQ7 913-1193 limits assumed): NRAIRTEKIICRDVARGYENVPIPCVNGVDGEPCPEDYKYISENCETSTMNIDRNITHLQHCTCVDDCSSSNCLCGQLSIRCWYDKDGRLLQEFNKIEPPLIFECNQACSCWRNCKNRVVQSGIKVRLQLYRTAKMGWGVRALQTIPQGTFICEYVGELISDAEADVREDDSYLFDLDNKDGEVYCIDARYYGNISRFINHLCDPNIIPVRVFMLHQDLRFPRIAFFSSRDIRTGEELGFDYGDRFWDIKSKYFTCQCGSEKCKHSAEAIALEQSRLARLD
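Enzyme 20 nM + cpd, 15 min RT; add b-H3K9 pep 500 nM / SAM 20 uM; 2 h RT; anti-H3K9me1 Ab 0.5 ug/mL + SA donor / anti-rabbit acceptor beads 20 ug/mL each, 10 min; AlphaScreen read.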
BAZ2B block – blocks human BAZ2B | Q9UIF8 | AlphaScreen BAZ2B-H3K14Ac peptide displacement | Potency, µM (highest dose often 114 µM), for the others: at the highest dose activity change, negative = inhibition, most hits filed as inhibitors | hit rate 4.4% among 360,000 | AID 504333; further: potency means the concentration at half of the fitted maximal effect; on the % scale 0 is the no-effect control and ±100 the full control effect; nearly all actives have a fitted effect of over 60% in size
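BAZ2B 50 nM plus b-H3(5-23)K14Ac 50 nM, PBS pH 7.4/0.01% Tween-20, 30 min RT; compound added (max 110 uM), 30 min RT; streptavidin donor/Ni-chelate acceptor beads 10 ug/mL final, 20 min dark; AlphaScreen read.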
* = called active by the depositor; ? = inconclusive; nt = no result shown; [ ] = another dose, or the depositor's remark. Unless noted, the call rests on the fitted dose curve; in most records, active means well fitted inhibition curve with a large enough effect; inconclusive means small, poorly fitted or top-dose-only effect; inactive means no such curve, though single readings can be large or run the other way.

SMILES	PI5P4Ka inh	JMJD2A Tudor inh	L3MBTL1 block	HP1b binding inh	G9a block	BAZ2B block
COc1ccc(-c2nc3sc(CCNC(=O)Cc4ccccc4)c(C)n3n2)cc1	nt	-24%	nt	31%	3.5µM*	0%
CCNc1ncc2nc(-c3cc(F)cc(F)c3)c(=O)n(C3CC3)c2n1	nt	nt	nt	nt	11%[0.501 µM]	nt
CCOc1ccc(CCNC(=O)c2nccnc2C(=O)O)cc1OCC	0	-2%	nt	20%	50µM*	?
Cc1cc(OCC(=O)N(Cc2ccc(N(C)C)cc2)CC2CCCO2)ccc1Cl (stereo not given)	nt	35µM*	nt	?	13µM*	28µM*
CCCC1O[C@@H]2CC3C4CCC5=CC(=O)C=C[C@]5(C)C4C(OC(C)=O)C[C@]3(C)[C@]2(C(=O)COC(C)=O)O1 (stereo not given in full)	-5	18µM*	-5%	-17%	8%[59 µM]	-7%
Oc1cccc(C=NN=C2c3ccccc3-c3ccccc32)c1	36	45µM*	nt	?	nt	nt
O=C1Cc2cc(S(=O)(=O)N3CCN(c4ccc(Cl)cc4)CC3)ccc2N1	nt	-34%[229 µM]	nt	nt	nt	nt
CCC(CO)Oc1cc(NCc2cccc(F)c2)c2ncn(C(C)C)c2c1 (stereo not given)	2	?	-23%	-22%	nt	nt
CSc1ccccc1C(=O)Nc1cc([N+](=O)[O-])ccc1C	2	-3%	-8%	15%	10µM*	-16%
Cc1ccc(-n2nc3c(=O)n(CC(=O)NCCC(C)C)nc(C)c3c2C)cc1	nt	14%	nt	26%	3%[59 µM]	-2%
COc1ccc(-n2c(CNC(=O)c3ccc(S(=O)(=O)N4CCCC4)cc3)n[nH]c2=S)cc1	nt	7.9µM*	-2%	9%	?	-7%
COc1cc(NC(=O)c2cc([N+](=O)[O-])ccc2N2CCOCC2)ccc1NC(=O)c1ccco1	0	-29%	nt	-1%	nt	71µM*
CC(=O)C(=Nc1ccccc1Cl)NNc1ccc(Cl)cc1	11	32µM*	?	50µM*	7.9µM*	28µM*
CCCCCCCC(=O)N1c2ccccc2NC(=O)C1CC(=O)Nc1ccc(C(=O)O)cc1 (stereo not given)	1	-18%	7%	12%	-9%	-2%
Cc1ccc(CN(Cc2ccco2)C(=O)COc2c(C)cc(C)cc2C)cc1	nt	12%	nt	42%	38%[59 µM]	34%
COc1ccc(CN(Cc2ccccc2)C(=O)Nc2ccccc2)cc1COc1ccc(NC(C)=O)cc1	nt	?	nt	17%	nt	nt
COc1ccc(N2CC(C(=O)N[C@@H](C)C(=O)N[C@H](CO)c3ccccc3)CC2=O)cc1 (stereo not given in full)	-2	-5%	0%	32%	5.6µM*	-25%
CCCCCCOc1ccc(C2C(=O)N(C3CCCCC3)CC(=O)N2CCCC)cc1 (stereo not given)	nt	-5%	nt	38%	23%[59 µM]	21%
O=C(NNc1ccccc1)Nc1ccccc1F	-3	-13%	nt	4%	50µM*	?
Cc1cc(-c2ccccc2)[nH]c(=O)c1C#N	0	-2%[57.1 µM]	6%	51%	-2%	-2%
COc1ccccc1NC(=O)Nc1nc(CC(=O)Nc2ccc(F)c(F)c2)cs1	-10	-12%	-3%	30%	-48%	-29%
O=C1CC(Sc2nnc(-c3ccccc3O)o2)C(=O)N1c1ccccc1 (stereo not given)	nt	?	12%	5%	7.9µM*	?
COc1cc(C(=S)N2CCC(Cc3ccccc3)CC2)ccc1OCC(N)=O	-2	-23%	nt	24%	-12%[2.33 µM]	-32%
CCC(C(=O)NCCc1cc(OC)ccc1OC)n1nc(C)c2sc3ccccc3c2c1=O (stereo not given)	nt	-21%	nt	27%	5%[59 µM]	-9%
CCC(=O)Nc1ccc(OCc2nc3ccccc3s2)cc1	-30	-31%	nt	-26%	10µM*	nt
SMILES	PI5P4Ka inh	JMJD2A Tudor inh	L3MBTL1 block	HP1b binding inh	G9a block	BAZ2B block
CC1(C)CCN2CCC(C)(C)c3c(O)ccc1c32	-54*	56µM*	?	?	10µM*	45µM*
Nc1nc(SCC(=O)c2c(N)n(C3CC3)c(=O)[nH]c2=O)n[nH]1	-7	-6%	7%	29%	11µM*	10%
O=C(c1ccccc1)N1CCCc2ccccc21	-1	3%	-3%	37%	-1%[59 µM]	4%
CCN(C(=O)Cn1c(C(=O)OC)cc2sccc21)c1cccc(C)c1	nt	-18%	nt	17%	-2%[59 µM]	-3%
COc1ccc(NC2c3ccccc3C(=O)N2Cc2ccc3c(c2)OCO3)cc1 (stereo not given)	-2	40µM*	nt	?	45µM*	50µM*
C#CCOCCOCCOCCNc1nc(N2CCN(C(=O)[C@H]([C@@H](C)CC)n3cc([C@@H](N)CC(C)C)nn3)CC2)nc(N2CCN(C(=O)[C@H](CCCCN)n3cc([C@@H](N)CC(C)C)nn3)CC2)n1	29	56µM*	2%	6%	-115%[59 µM]	?
CCCC/C=C/[C@H](c1ccccc1)[C@H](CO)Cc1cnc2ccccc2c1	nt	-6%	nt	25%	nt	nt
Cc1ccc(Cl)cc1N1CCN(C(=O)c2cnc(N3CCOCC3)c3ccccc23)CC1	nt	-25%	nt	6%[57 µM]	10%[59 µM]	-18%
O=S(=O)(Nc1ccc(N2CCCCC2)cc1)c1ccccc1F	-14	?	-10%	?	40µM*	50µM*
Cc1sc2nc(CN3CCCCC3)nc(Nc3ccc4c(c3)OCCO4)c2c1C	3	-12%	nt	8%	39%	-18%
CC(C)c1ccc(N(CC(=O)O)S(=O)(=O)c2cccnc2)cc1	1	89µM*	nt	5%	-5%	9%
CN(Cc1ccccc1)Cc1c(F)cccc1F	nt	7.1µM*	-14%	?	11µM*	56µM*
Cc1ccc(NC(=S)NC(=O)c2cncc(Br)c2)c(C)c1	-13	-11%	nt	49%	nt	nt
N#Cc1c(-c2ccco2)cc(-c2ccccc2)[nH]c1=O	-18	?	nt	21%	nt	71µM*
CCC(=O)Nc1ccc(NC(=O)CCc2ccccc2)cn1	-2	-4%	-6%	27%	-17%	-4%
C=CCn1c(C)cc(C(=O)CSc2nc3ccccc3[nH]2)c1C	nt	?	-6%	-13%	?	?
CC(C)N1CCc2c(sc(NC(=S)NC(=O)c3ccccc3)c2C#N)C1	-51*	?	-13%	-19%[57 µM]	10µM*	?
COc1ccc(N2CCN(C(=O)COC(=O)CCOc3ccccc3C)CC2)cc1	-3	?	-10%	-21%	32µM*	?
CCC(=O)Nc1ccc(Nc2ccccc2)cc1	-1	-24%	-1%	15%	50µM*	-34%
